This is a sample that favours compounds with a hit; in the whole collection about 2.6% have one here.
PHOSPHO1 block: blocks human PHOSPHO1 phosphatase activity; Q8TCT1; recombinant PHOSPHO1, absorbance phosphatase assay; inhibition, % at 13.3 µM; 290,000 compounds, 1.1% hits; in the data active = inhibition above about 60%
Target sequence (Q8TCT1 whole entry, looked up): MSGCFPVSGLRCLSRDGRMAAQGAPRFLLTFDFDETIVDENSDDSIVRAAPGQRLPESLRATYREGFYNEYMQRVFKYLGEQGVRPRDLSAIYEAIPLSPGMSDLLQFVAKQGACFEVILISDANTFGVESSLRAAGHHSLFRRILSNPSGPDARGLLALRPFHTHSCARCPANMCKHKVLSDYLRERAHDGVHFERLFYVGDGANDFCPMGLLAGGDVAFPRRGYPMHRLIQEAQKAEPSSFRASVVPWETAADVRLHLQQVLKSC
eIF4H inh: inhibitors of RNA binding by human eIF4H. 290,000 compounds, 0.94% hits. inhibition, % at 35 µM. AID 2012. eIF4H fluorescence polarization binding assay;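 note: calls also rest on retests at 20 µM and on dose response follow-up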
PABP FP inh: PABP-poly(A) binding inhibition; P11940; PABP-poly(A) RNA binding, fluorescence polarization; inhibition, % at 35 µM; 290,000 compounds, 1% hits;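 note: calls also rest on retests at 20 µM and on dose response follow-up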
MLLE-PAM2 inh: blocks PAM2 peptide binding to the PABP1 MLLE domain. GST-MLLE / FITC-PAM2 fluorescence polarization. inhibition, % at 20 µM. 360,000 compounds, 0.36% hits. AID 588489. P11940; in the data active = inhibition above about 35%, passing the limit was not always enough;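 note: plate controls were DMSO wells with GST-MLLE for no effect and wells lacking GST-MLLE protein for full effect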
CRFBP-R2 block: blocks CRF-induced signaling of the CRF-BP/CRF-R2 complex; HEK293 CRF-R2/CRF-BP, CRF-induced calcium fluorescence; inhibition, % at 11.8 µM; 350,000 compounds, 0.59% hits; AID 588475;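 active = inhibition of the ligand-induced calcium signal above about 50% at the single tested concentration, limit read from the data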
Numbers without * were called inactive; ? = inconclusive; / = no result shown; + = active, no number. Unless noted, the rule behind the calls is not given here.

SMILES | PHOSPHO1 block | eIF4H inh | PABP FP inh | MLLE-PAM2 inh | CRFBP-R2 block
CC(=O)Nc1cc(-c2ccoc2)cn2c(-c3ccccc3)cnc12 | / | / | / | -44 | /
CCCc1n(CC(O)COCC2CC=CCC2)c2ccccc2[n+]1C (centres undefined) | 22 | 6 | 68* | -111 | -11
CC(O)(c1ccccc1)c1nc(-c2cccc(C#N)c2)cs1 (centres undefined) | / | / | / | 8 | /
O=c1c2c3c(sc2nc2n1CCCS2)CCCC3 | 27 | 11 | 0 | -3 | -6
COC(=O)c1sccc1-n1cc2c(c1-c1ccccc1)c(=O)n(C)c(=O)n2C | / | / | / | 23 | /
CCc1ccc(NC(=S)N2CCNC(=O)C2CC(=O)OC)cc1 (centres undefined) | 37 | 0 | 91* | 10 | 1
COc1cccc(NC(=O)/C=C/c2ccc(S(=O)(=O)N3CCOCC3)cc2)c1 | / | / | / | 1 | -8
COc1ccccc1Nc1ccc(S(=O)(=O)N2CCCCC2)cc1[N+](=O)[O-] | 7 | -7 | -14 | -8 | 51*
C#Cc1ccc(CN2CCC(N3CCC(C(=O)NCc4ccccn4)CC3)CC2)cc1 | 50 | 5 | 3 | -8 | 1
CC1CCCCC1NC(=O)CCCn1c(=S)[nH]c2ccccc2c1=O (centres undefined) | -8 | -4 | -8 | -88 | -1
CCOC(=O)C1=C(O)/C(=C/c2ccccn2)SC1=Nc1ccc(Cl)cc1 | 3 | + | 110 | -4 | -43
Oc1cc(-n2cccn2)c(O)cc1-n1cccn1 | 18 | -7 | 14 | 47* | 14
Cc1ccc(F)c(S(=O)(=O)NC(=O)C2(C)CCN2C(=O)CCC2CCCC2)c1 (centres undefined) | / | / | / | -7 | /
COc1ccc(Nc2nnc(SCc3cc(=O)n4ccsc4n3)s2)cc1 | 0 | 75* | 31* | 7 | -27
Cc1nn(Cc2ccccc2Cl)c(C)c1NC(=O)c1ccn(C)n1 | 11 | -6 | -6 | -1 | 21
CCSc1nnc(-c2cccnc2)n1Cc1ccco1 | 20 | 19 | 12 | -3 | 1
CN(C)S(=O)(=O)c1cccc(-c2nnc(SCc3cc(Cl)cc4c3OCOC4)n2N)c1 | 99* | 2 | -2 | -31 | 4
O=C1C(=NO)CCc2ccccc21 | / | / | / | 5 | 37
O=C(N[C@H](CO)c1ccccc1)[C@H]1O[C@@H](n2ccc(=O)[nH]c2=O)[C@H](O)[C@@H]1O | / | / | / | 19 | /
Cc1ccc2cc(COC(=O)c3ccncc3)c(=O)[nH]c2c1 | 86* | -4 | 48 | -104 | 4
c1ccc2c(c1)nc1n2C2(N3CCOCC3)CCCC2C1N1CCOCC1 (centres undefined) | 17 | 57* | 46* | 9 | 3
Cn1c(=O)n(C)c2cc([N+](=O)[O-])c(N3CCN(C(=O)c4ccc(Cl)cc4)CC3)cc21 | 8 | -16 | -2 | -1 | -13
CSc1nc(N2CCN(CCO)CC2)c2sc3nc(-c4ccco4)c4c(c3c2n1)CCC4 | 23 | 98* | 38* | / | /
C[C@H](CO)N1C[C@H](C)[C@@H](CN(C)C(=O)Nc2ccccc2)Oc2ncc(-c3ccc(C#N)cc3)cc2C1=O | / | / | / | 1 | 9
O=c1c(C(c2nnnn2C2CCCCC2)N2CCCCC2)coc2ccc(Cl)cc12 (centres undefined) | 15 | 8 | 19 | 4 | -1
SMILES | PHOSPHO1 block | eIF4H inh | PABP FP inh | MLLE-PAM2 inh | CRFBP-R2 block
Clc1cc(Cl)cc(Nc2ccccc2CN(C/C=C/c2ccc3c(c2)OCO3)Cc2ccccc2)c1 | / | / | / | -1 | -4
Cc1ccc(C)c(/C(O)=C2/C(=O)C(=O)N(CCN3CCOCC3)C2c2ccco2)c1 (centres undefined) | -21 | 55* | 25 | 12 | 9
COc1ccc2[nH]cc(CCNC(=S)NC3CCCC3)c2c1 | 21 | -5 | -6 | -70 | 51*
COc1cc(C2C3=C(Nc4nc(N)[nH]c(=O)c42)c2ccccc2C3=O)ccc1O (centres undefined) | 35 | 93* | 73* | 15 | -2
CCCC1c2ccc(C)n2CCN1C(=O)Nc1ccccc1Cl (centres undefined) | -35 | ? | -2 | 28 | -3
CCOc1ccccc1N=C1SC(CC(=O)Nc2ccc(OC)cc2OC)C(=O)N1CCC1=CCCCC1 (centres undefined) | -18 | 2 | 1 | -15 | 57*
Cc1ccc(N(C(=O)Cn2nnc(-c3ccccc3)n2)C(C(=O)NC2CCCCC2)c2ccccn2)cc1C (centres undefined) | -4 | 11 | 11 | -6 | 56*
CCCc1cc(CN(C)C(=O)c2ccc(OC3CCN(C(C)=O)CC3)c(OC)c2)[nH]n1 | / | / | / | -3 | 18
CC(C)Cn1c(SCC(=O)c2c(N)n(C)c(=O)n(C)c2=O)nc2ccccc21 | 34 | 4 | -12 | -114 | -25
C=CCn1c(COc2ccc(Cl)cc2)nnc1SCC(=O)Nc1ccc(S(N)(=O)=O)cc1 | 4 | 7 | -5 | -128 | 13
COc1nnc(-c2ccccc2)s1 | -3 | -5 | -9 | 39* | 15
CCc1nc2ccc(C(=O)NCCN(C)C)cn2c1N(CC)CCOC | / | / | / | -4 | /
COc1cc(CNc2ccccc2SC)cc(OC)c1OC | 56 | -2 | -1 | 14 | 73*
COc1ccc(-c2nc3c4ccccc4ccn3c2CC2CCCCC2)cc1OC | / | / | / | 0 | /
C=CCOc1cccc(CNc2ccc3[nH]c(=O)[nH]c3c2)c1 | 40 | 4 | -10 | 16 | 91*
Nc1[nH][nH]c(=O)c1N=Nc1cccc(Cl)c1 | 1 | -4 | 3 | -19 | 6
Cc1ccc(C)c(OCC(=O)N(Cc2ccccc2)c2c(N)n(Cc3ccccc3)c(=O)[nH]c2=O)c1 | / | / | / | -8 | -22
CCc1ccccc1OCC(=O)N(CC)CC(=O)NCc1ccc(F)cc1 | -2 | + | 120* | -2 | -2
CC(C)OCc1c(C(=O)OC/C(O)=C(\C#N)c2nc3ccccc3[nH]2)oc2ccccc12 | 21 | 12 | -8 | -24 | 62*
c1ccc(CSc2nnc(-c3ccco3)n2Cc2ccco2)cc1 | 37 | -3 | 2 | -20 | 10
CCCS(=O)(=O)NC(=O)C1(C)CCCN(C(=O)c2c(OC)cccc2OC)C1 (centres undefined) | / | / | / | -6 | /
CC(C)N1CCC1(C)C(=O)Nc1nccc2cccnc12 (centres undefined) | / | / | / | -2 | /
CN1C(=O)S/C(=C\c2ccccc2OCc2ccc(C(=O)O)cc2)C1=O | -31 | 4 | 9 | 3 | -25
O=C(COC(=O)C1CC(=O)N(Cc2ccco2)C1)c1ccc(OC(=O)c2ccco2)cc1 (centres undefined) | 13 | 45 | 16 | -6 | 82*
CCOC(=O)[C@H]1[C@H]2COc3ccc(Br)cc3[C@@H]2N2C(=O)c3c(C)cc(C)cc3NC(=O)[C@@]12C | / | / | / | 1 | 9
SMILES | PHOSPHO1 block | eIF4H inh | PABP FP inh | MLLE-PAM2 inh | CRFBP-R2 block
CN1C(=O)C2(c3ccccc31)C1CCCC=C1C(C#N)=C(N)C2(C#N)C#N (centres undefined) | 15 | 44* | 66* | -8 | -16
CC(C)c1ccc(N2C(=O)CC(Sc3ncn[nH]3)C2=O)cc1 (centres undefined) | 93* | -2 | 1 | 30 | 1
COc1ccc(-c2c(C#Cc3ccc(N(C)C)cc3)c3ccccc3n2C)cc1 | / | / | / | -8 | 7
Cc1ccc(S(=O)(=O)/N=C2/NC(=O)/C(=C\c3cc(Br)cc(Br)c3O)S2)cc1 | 3 | 46 | 41 | -71 | -77
COC(=O)c1ccccc1NC(=O)Cc1nc(-c2ccccc2)sc1-c1ccc(C)cc1 | -12 | + | 70* | -19 | -11
COc1ccc(-c2csc(NNC3=NCCCCC3)n2)cc1 | 32 | 7 | 3 | / | -6
O=C(Nc1sc2c(c1C(=O)O)CCCC2)C(=O)N1CCOCC1 | 15 | 1 | 3 | 28 | -3

Screens from PubChem.
